Our source for the Inhibition values is ChEMBL document CHEMBL4296182, “CO-ADD screening of NIH NCI Diversity Set V”.

In assay [1] the test system is Staphylococcus aureus. Put plainly: Antibacterial activity against Staphylococcus aureus MRSA ATCC 43300 (CO-ADD:GP_020); MIC in CAMBH media using NBS plates, by Resazurin F(560/590). Format: functional. The following applies: Concentration 20 uM, ASSAY_TEST Inhibition of Bacterial Growth, detection method Resazurin, Fluorescence (ex560/em590), MEDIA CAMHB, plate type 384well, CORNING #3640, time 18 hr. (Resazurin is reduced to fluorescent resorufin, in cell work by metabolically active cells.)

Assay [2] deals with Acinetobacter baumannii. As to the kind of experiment: Antibacterial activity against Acinetobacter baumannii ATCC 19606 (CO-ADD:GN_034); MIC in CAMBH media using NBS plates, by Resazurin F(560/590). Format: functional. The following applies: Concentration 20 uM, ASSAY_TEST Inhibition of Bacterial Growth, detection method Resazurin, Fluorescence (ex560/em590), MEDIA CAMHB, plate type 384well, CORNING #3640, time 18 hr.

Assay [3] concerns Escherichia coli. As to the kind of experiment: Antibacterial activity against Escherichia coli ATCC 25922 (CO-ADD:GN_001); MIC in CAMBH media using NBS plates, by Resazurin F(560/590). Format: functional. To be noted: Concentration 20 uM, ASSAY_TEST Inhibition of Bacterial Growth, detection method Resazurin, Fluorescence (ex560/em590), MEDIA CAMHB, plate type 384well, CORNING #3640, time 18 hr.

The test system of assay [4] is Klebsiella pneumoniae. The following applies: Concentration 20 uM; ASSAY_TEST Inhibition of Bacterial Growth; detection method Absorption (OD600); MEDIA CAMHB; plate type 384well; NBS; CORNING #3640; time 18 hr.
In assay [5] the test system is Candida albicans. The following applies: 20 µM.
Assay [6] relates to Cryptococcus neoformans. The following applies: Concentration 20 uM; ASSAY_TEST Inhibition of Fungal Growth; detection method Resazurin; Absorption (OD600-OD570); plate type 384well; NBS; CORNING #3640.

Structures are written as SMILES. For part of these data: Results with a measured potency or affinity are listed apart.

In the case of `CC(=O)Nc1ccc(OCCOc2ccc([N+](=O)[O-])cc2)cc1`, the Inhibition was 16.53% in assay [1]; 7.01% in assay [2]; 2.93% in assay [3]; 10.72% in assay [4]; -1.95% in assay [5]; -16.57% in assay [6].

On to `CCCNC(=O)c1ccc(S(N)(=O)=O)cc1`, for which the Inhibition in assay [1] is 24.95%; in assay [2], -15.44%; in assay [3], 7.13%; in assay [4], 13.6%; in assay [5], -0.57%; in assay [6], -5.61%.

In the case of `Cc1nc(Nc2ccc(F)cc2)nc(Nc2ccc(F)cc2)c1[N+](=O)[O-]`, the Inhibition in assay [1] was 16.01%; in assay [2], 5.04%; in assay [3], 5.3%; in assay [4], 11.05%; in assay [5], -2.79%; in assay [6], 0.25%.

For the compound `Nc1ccc(/N=N/c2ccccc2)c2ccccc12`, the Inhibition in assay [1] was 1.47%; in assay [2], -18.91%; in assay [3], 11.66%; in assay [4] it was 8.12%; in assay [5], 1.76%; in assay [6], -16.64%.

With `CC(C)(CO)N1CCN(C(S)=Nc2ccccc2)CC1`, the Inhibition in assay [1] was -0.05%; in assay [2], 2.01%; in assay [3], -1.36%; in assay [4], 29.13%; in assay [5], 8.13%; in assay [6], -5.08%.

Regarding `C(COC1CC2CC1C1C2CC2OC21)OC1CC2CC1C1C2CC2OC21` (stereo unspecified), the Inhibition in assay [1] was 7.31%; in assay [2] it was 15%; in assay [3], 5.47%; in assay [4], 11.14%; in assay [5], -1.79%; in assay [6] it was -10.71%.

As to `CCc1oc2ccccc2c1C(=O)c1cc(Br)c(O)c(Br)c1` [BENZBROMARONE], the Inhibition in assay [1] is -12.4%; in assay [2] it was -9.24%; in assay [3], 7.93%; in assay [4], 12.45%; in assay [5], 9.57%; in assay [6], -6.93%.

For `Oc1nc2[nH]c(Cl)nc(Cl)c-2n1`, the Inhibition was 12.09% in assay [1]; -10.58% in assay [2]; 13.78% in assay [3]; 9.63% in assay [4]; -2.33% in assay [5]; -19.04% in assay [6].

Consider `CCCC1OC(c2cc3c(cc2Cl)OCO3)OCC1CC` (stereo unspecified), for which the Inhibition in assay [1] was 3.15%; in assay [2] it was -17.34%; in assay [3] it was 11.31%; in assay [4], 6.46%; in assay [5] it was 5.6%; in assay [6] it was -15.5%.

Take `COC1OC2COC(c3ccccc3)OC2C(=O)C1NC(=O)c1ccccc1` (stereo unspecified): the Inhibition in assay [1] is 8.72%; in assay [2], 4.09%; in assay [3] it was 10.65%; in assay [4] it was 10.3%; in assay [5] it was 2.12%; in assay [6], -18.55%.

Regarding `Clc1nc(NCCc2ccccc2)c2c[nH]nc2n1`, the Inhibition is 2.77% in assay [1]; 12.4% in assay [2]; 0.9% in assay [3]; 13.65% in assay [4]; 5.89% in assay [5]; -10.39% in assay [6].

On to `NC(=O)Nc1ccc(Nc2ccccc2)cc1`, for which the Inhibition in assay [1] is 15.79%; in assay [2] it was -8.02%; in assay [3], 5.39%; in assay [4] it was 5.31%; in assay [5], 0.18%; in assay [6], -3.95%.

As for `CC(C)(C)N=C(S)NC(C)(C)C`, the Inhibition in assay [1] is 10.55%; in assay [2], -9.16%; in assay [3], 4.33%; in assay [4], 8.8%; in assay [5] it was 1%; in assay [6], -0.12%.

On to `Cn1ncc2c(Nc3cccc(Cl)c3)nc(Nc3cccc(Cl)c3)nc21`, for which the Inhibition in assay [1] is 15.88%; in assay [2] it was -2.31%; in assay [3] it was 4.26%; in assay [4], 11.58%; in assay [5], -1.22%; in assay [6] it was -11.25%.

In the case of `N#C/N=C/N1CC=C(c2ccc(Cl)cc2)CC1`, the Inhibition in assay [1] was 11.33%; in assay [2] it was 10.12%; in assay [3], 1.23%; in assay [4], 20.23%; in assay [5], 8.73%; in assay [6], -3.92%.

In the case of `CC(C)=CCC/C(C)=C\C(N)=O`, the Inhibition was -1.13% in assay [1]; -1.29% in assay [2]; 11.31% in assay [3]; -1.44% in assay [4]; -0.52% in assay [5]; -3.28% in assay [6].

Take `O=C(NN1CCCCC1)NN1CCCCC1`: the Inhibition in assay [1] was 9.98%; in assay [2], 7.95%; in assay [3] it was 2.92%; in assay [4], -4.05%; in assay [5], 1.96%; in assay [6], -2.31%.

Regarding `CS(=O)(=O)Oc1ccc(Br)c2cccnc12`, the Inhibition in assay [1] was 10.68%; in assay [2] it was 10.16%; in assay [3], 3.51%; in assay [4], 19.67%; in assay [5], 4.07%; in assay [6], -11.45%.

Regarding `CN(C)N1C(=O)c2c(Cl)c(Cl)c(Cl)c(Cl)c2C1=O`, the Inhibition turned out to be 2.83% in assay [1]; 0.5% in assay [2]; 6.02% in assay [3]; 6.84% in assay [4]; 1.54% in assay [5]; 46.33% in assay [6].

As for `COc1c(NC(C)=O)c2ccccc2c2ccccc12`, the Inhibition in assay [1] is 12.56%; in assay [2], 4.74%; in assay [3], 1.88%; in assay [4] it was 16.73%; in assay [5], 5.3%; in assay [6] it was -2.59%.

Regarding `CCOC(=O)C(Cc1ccc(O)cc1)Nc1nc2ccccc2o1` (stereo unspecified), the Inhibition is 27.08% in assay [1]; -2.1% in assay [2]; 6.27% in assay [3]; 19.95% in assay [4]; 10.7% in assay [5]; 8.22% in assay [6].

For `c1ccc(-n2c3ccccc3c3ccccc32)cc1`, the Inhibition in assay [1] is 0.65%; in assay [2], -3.58%; in assay [3], 6.48%; in assay [4], 0.88%; in assay [5], 5.95%; in assay [6] it was 11.23%.

In the case of `NC(=O)c1ccccc1OCC(=O)Nc1ccc(Cl)c(Cl)c1`, the Inhibition in assay [1] is 5.21%; in assay [2], -16.17%; in assay [3], 19.19%; in assay [4], 9.46%; in assay [5], 4.37%; in assay [6], -18.28%.

On to `N=C(N)n1c(N)nc2ccccc2c1=O`, for which the Inhibition in assay [1] is -3.84%; in assay [2], 11.96%; in assay [3] it was 12.39%; in assay [4], 5.57%; in assay [5], 0.23%; in assay [6] it was -13.19%.

Consider `Cc1nc2c(O)cccc2cc1CO`, for which the Inhibition in assay [1] is 12.47%; in assay [2], -18.52%; in assay [3] it was 6.1%; in assay [4], 7.86%; in assay [5], -0.94%; in assay [6], -5.84%.

As for `c1ccc2c(c1)nnn2-c1ccncc1`, the Inhibition was -3.68% in assay [1]; -2.01% in assay [2]; -7.33% in assay [3]; 4.04% in assay [4]; 1.59% in assay [5]; -7.26% in assay [6].

As a reminder, the Inhibition is the relative decrease from the control value, in per cent.
